# Reference: PubChem BioAssay (EPA / NIEHS)
# Activity calls are given as the source filed them. Rule for the calls: active = hit-call score of the fitted dose curve at least 0.9, where 1 is the maximum; inactive = score below 0.9.
# Experiment: ATG_NFI_CIS: Attagene CIS-FACTORIAL HepG2 Assay for human Nuclear Factor I (NFI) (AID 2282989)
# Details: HepG2 cis-regulatory reporter, NFI response element transcription; actives raise or lower the signal
# Experimental: ATG_CIS is a cell-based, multiplexed-readout assay that uses HepG2, a human liver cell line, with measurements taken at 24 hours after chemical dosing in a 24-well plate.ATG_NFI_CIS is one of 52 assay component(s) measured or calculated from the ATG_CIS assay. It is designed to make measurements of mRNA induction, a form of inducible reporter, as detected with fluorescence intensity signals by Reverse transcription polymerase chain reaction (RT-PCR) and Capillary electrophoresis technology.Data from the assay component ATG_NFI_CIS was analyzed into 1 assay endpoint. This assay endpoint, ATG_NFI_CIS, was analyzed with bidirectional fitting relative to DMSO as the negative control and baseline of activity. Using a type of inducible reporter, measures of mRNA for gain or loss-of-signal activity can be used to understand the reporter gene at the transcription factor-level as they relate to the gene NFIA. Furthermore, this assay endpoint can be referred to as a primary readout, because this assay has produced multiple assay endpoints where this one serves a reporter gene function. To generalize the intended target to other relatable targets, this assay endpoint is annotated to the dna binding intended target family, where the subfamily is nuclear factor I.
# Human liver HepG2 cells are transiently transfected with multiple reporter transcription units (MRTUs) in 6-well plates using FuGene 6 reagent (Roche; 3 ml FuGene/1 mg DNA). The MRTU constructs are regulated by a cis-regulating element (promoter). […] A major difference between the CIS and TRANS system is that in CIS activities of endogenous TFs are measured, whereas the TRANS assay evaluates changes in activities of exogenous, chimeric NR-Gal4 proteins. […] At the end of 24 hour incubation, total RNA was isolated using TriZol reagent (Invitrogen). The isolated RNA is then reverse-transcribed using oligo(dT) primer and Mo-MLV reverse transcriptase (Invitrogen) with DNAse I (Ambion) treatment for 30 min. The one-tenth of the produced cDNA was amplified by PCR using Taq DNA polymerase (Invitrogen) and two reporter sequence-specific primers. The PCR products were fluorescently labeled by primer extension with 6-arboxyfluorescein (6-FAM) 5'-labeled reporter sequence-specific primer (2 min at 95 C, 20 s at 68 C and 10 min at 72 C) and these products were digested with 5U of HpaI (New England Biolabs) for 2h at 37 C. The fragments were purified using Qiaquick PCR columns (Qiagen), analyzed on an ABI 3130xL genetic analyzer (Applied Biosystems) with peak positions identified by using a set of X-rhodamine (ROX)-labeled MapMarker1000 molecular weight standards (BioVentures). The raw capillary electrophoresis data was processed using Attagraph software (Attagene).
Structure (SMILES),outcome,AC50
CCCCNC(=O)NS(=O)(=O)c1ccc(C)cc1,inactive,
COc1cc2ncnc(Nc3cccc(Cl)c3)c2cc1OC,inactive,
CC(C)(C)NC(N)=O,inactive,
COc1cc(C)cc(O)c1,inactive,
CCCCCCCCCCCCCOS(=O)(=O)O,inactive,
O=S(=O)(O)c1cccc2c(S(=O)(=O)O)cccc12,inactive,
Cc1c(Cl)c(=O)oc2cc(O)ccc12,inactive,
CNCCCC12CCC(c3ccccc31)c1ccccc12,,11.1 µM (active)
Cc1ccc2sc3cccc(C)c3c2c1,inactive,
CCCCOCCOCCSC#N,inactive,
NC(N)=NC(=O)c1nc(Cl)c(N)nc1N,inactive,
O=[N+]([O-])c1ccc(Nc2ccc(Nc3ccccc3)c(S(=O)(=O)O)c2)c([N+](=O)[O-])c1,inactive,
C=C(C)[C@@H]1CC[C@@H](C)C[C@@H]1O,inactive,
NC(=O)Nc1ccc(Cl)cc1,inactive,
OC1C(O)C(O)C(O)C(O)C1O (stereo not given),inactive,
O=C(O)c1cccc([N+](=O)[O-])c1,inactive,
CN(C)c1ccc(O)c2c1C[C@H]1C[C@H]3[C@H](N(C)C)C(=O)C(C(N)=O)=C(O)[C@@]3(O)C(=O)C1=C2O,inactive,
C=CC(=O)NCOCC(C)C,inactive,
ClCCCl,inactive,
CCCCCCCCCCCCSC,inactive,

Structure (SMILES),outcome,AC50
CC(=O)OCc1ccc2c(c1)OCO2,inactive,
CCCCC/C=C/C=C/C=O,inactive,
CC(C#N)(CCC(=O)O)N=NC(C)(C#N)CCC(=O)O (stereo not given),inactive,
CC(CN1c2ccccc2Sc2ccccc21)N(C)C (stereo not given),inactive,
CC(=O)OCC=Cc1ccccc1,inactive,
C=CC(=O)OCC(O)COc1ccccc1 (stereo not given),inactive,
O=C1c2ccccc2C(=O)N1SC1CCCCC1,inactive,
CN(C)C(=N)N=C(N)N,inactive,
CCCCCNCCCCC,inactive,
OC1OC[C@@H](O)[C@H](O)[C@H]1O (stereo not given in full),inactive,
Nc1ccc(S(N)(=O)=O)cc1,inactive,
C=COCCOCCOCCOC=C,inactive,
CC(=O)/C=C/C1=C(C)CCCC1(C)C,inactive,
COCCOCCOCCOCCOCCO,inactive,
BrC1CCC(Br)C(Br)CCC(Br)C(Br)CCC1Br (stereo not given),,46 µM (active)
CC1CC(OC(=O)c2ccccc2O)CC(C)(C)C1 (stereo not given),inactive,
CC(CC(C)(C)C)CC(C)(C)CC(C)(C)C (stereo not given),inactive,
CCCc1c(OCCCOc2ccc(OCC(=O)O)cc2)ccc(C(C)=O)c1O,inactive,
OCCOCCOCCOCCO,inactive,
CC(C)(CO)[N+](=O)[O-],inactive,
